Experimental data taken from PubChem BioAssay (EPA / NIEHS).
The source made the active and inactive calls. The calls were made as follows: active = hit-call score of the fitted dose curve at least 0.9, where 1 is the maximum; inactive = score below 0.9.

read-out: Transforming growth factor beta 1 (TGFb1), TGFB1 (gene 7040); test: BSK_BE3C_TGFb1: BioMAP Diversity Plus: BE3C Assay for Transforming growth factor beta 1 (TGFb1) Biomarker Activity (AID 2283036;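 as to outcome: TGF-b1 protein level measured by ELISA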); conditions: primary human bronchial epithelial cells; actives raise or lower the signal
How it was run: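 TGF-b1 measured via ELISA, 24 h after chemical dosing of human bronchial epithelial cells (BE3C). Overt cytotoxicity assessed in parallel by SRB (0.1%, TCA-fixed, 560 nm); analysis bidirectional relative to DMSO.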

SMILES | outcome | AC50
CCS(=O)(=O)c1cccnc1S(=O)(=O)NC(=O)Nc1nc(OC)cc(OC)n1 | inactive | –
CCOC1Oc2ccc(OS(C)(=O)=O)cc2C1(C)C (configuration not stated) | inactive | –
[2H]C1([2H])[n+]2ccccc2-c2cccc[n+]2C1([2H])[2H] | inactive | –
O=C(O)CCCOc1ccc(Cl)cc1Cl | inactive | –
CC(C)N(C(=O)COc1nnc(C(F)(F)F)s1)c1ccc(F)cc1 | inactive | –
O=C(NC(=O)c1c(F)cccc1F)Nc1ccc(OC(F)(F)C(F)OC(F)(F)F)c(Cl)c1 (configuration not stated) | – | 0.235 µM (active)
N#Cc1c(Cl)c(Cl)c(Cl)c(C#N)c1Cl | – | 3.94 µM (active)
COC(=O)c1ccccc1S(=O)(=O)NC(=O)N(C)c1nc(C)nc(OC)n1 | – | 0.148 µM (active)
CNC(=O)Oc1cccc(N=CN(C)C)c1 | inactive | –
CCN(CC)C(=O)SCc1ccc(Cl)cc1 | inactive | –
Clc1ccccc1-c1nnc(-c2ccccc2Cl)nn1 | – | 32.5 µM (active)
COC(=O)c1ccccc1CS(=O)(=O)NC(=O)Nc1nc(OC)cc(OC)n1 | inactive | –
Cc1cc(C)nc(NC(=O)NS(=O)(=O)c2ccccc2C(=O)OC2COC2)n1 | inactive | –
CC1(c2ccc(Oc3ccccc3)cc2)OC(=O)N(Nc2ccccc2)C1=O (configuration not stated) | inactive | –
CCOc1nc(NC)nc(NC(=O)NS(=O)(=O)c2ccccc2C(=O)OC)n1 | inactive | –
CCc1ccc(C(=O)NN(C(=O)c2cc(C)cc(C)c2)C(C)(C)C)cc1 | inactive | –
O=[N+]([O-])c1c(Cl)c(Cl)c(Cl)c(Cl)c1Cl | inactive | –
CCC(C)(C)C(=O)OC1=C(c2ccc(Cl)cc2Cl)C(=O)OC12CCCCC2 | – | 35.7 µM (active)
CCC(C)(NC(=O)c1cc(Cl)c(C)c(Cl)c1)C(=O)CCl (configuration not stated) | inactive | –
COc1nn(CSP(=S)(OC)OC)c(=O)s1 | inactive | –
C#CCN1C(=O)COc2cc(F)c(N3C(=O)C4=C(CCCC4)C3=O)cc21 | inactive | –
CC(C)(C)C(O)/C(=C\c1ccc(Cl)cc1Cl)n1cncn1 (configuration not stated) | inactive | –
COP(=O)(OC)OC=C(Cl)Cl | inactive | –
ClC1C(Cl)C(Cl)C(Cl)C(Cl)C1Cl (configuration not stated) | inactive | –
CC1(C)C(C=C(Cl)Cl)C1C(=O)OC(C#N)c1ccc(F)c(Oc2ccccc2)c1 (configuration not stated) | inactive | –
COP(=S)(OC)Oc1ccc([N+](=O)[O-])cc1 | – | 9.07 µM (active)
CC[C@H](C)[C@H]1O[C@]2(C=C[C@@H]1C)C[C@@H]1C[C@@H](C/C=C(\C)[C@@H](O[C@H]3C[C@H](OC)[C@@H](O[C@H]4C[C@H](OC)[C@@H](O)[C@H](C)O4)[C@H](C)O3)[C@@H](C)/C=C/C=C3\CO[C@@H]4[C@H](O)C(C)=C[C@@H](C(=O)O1)[C@]34O)O2 (tested in a mixture with another compound) | – | 20 µM (active)
